In publication PMC5540273 (PLoS ONE, 2017):

Tested on: MLK2
Conditions: concentration: 1 μM,replicates: in singlicate; n = 1
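Further: KINOMEscan kinase panel screen.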

Compound	%Inh [%]
Cl.Oc1cc(-c2nc(-c3ccccc3)[nH]c2-c2ccncc2)ccc1Cl [SB-386023]	0
Cc1cc(C(=O)Nc2ccc(Oc3ccc4nc(NC(=O)C5CC5)cn4n3)cc2)nn1-c1ccccc1	43
O=C(NCCNc1ccnc(NCc2ccc(F)cc2)n1)c1cc2ccccc2s1 [GSK1379944]	0
C[C@@H](Oc1cc(-c2cnn(C3CCNCC3)c2)cnc1N)c1c(Cl)ccc(F)c1Cl	0
CNC(=O)c1ccccc1Sc1ccc2c(/C=C/c3ccccn3)n[nH]c2c1	17
C=CC(=O)Nc1cc2c(Nc3ccc(F)c(Cl)c3)ncnc2cc1OCCCN1CCOCC1 [GW781483]	0
CC(C)Nc1cc(-c2ccc3c(N)n[nH]c3c2)nc(N)n1 [GSK2221681]	0
Nc1nc(Nc2ccccc2)cc(-c2ccc3c(N)n[nH]c3c2)n1 [GSK2225749]	14
CN(C)CC(O)COc1ccc(Nc2nccc(-c3cnn4nc(N5CCOCC5)ccc34)n2)cc1 (stereo not drawn) [GW767488]	18
Cc1cc2cn[nH]c2cc1-c1cccc2c(N)c(C(N)=O)nnc12	0
O=C(NCCCN1CCOC1=O)c1cnc(NCc2cc(Cl)ccc2Cl)nc1NC1CCCC1	4
CCn1c(-c2nonc2N)nc2c(C#CC(C)(C)O)nc(OCCN)cc21.Cl.Cl [GSK902056]	0
Cc1n[nH]c2ccc(-c3cc(OC[C@@H](N)Cc4ccccc4)cnc3-c3ccoc3)cc12.O=C(O)C(F)(F)F.O=C(O)C(F)(F)F [GSK507358]	0
CN(C)CCOc1ccc(-c2cc(-c3c[nH]nc3-c3ccccn3)ccn2)cc1 [GW835314]	6
Cl.Cl.NC[C@H](CC1CCCCC1)NC(=O)c1cc(Br)c(-c2ccnc3[nH]ccc23)s1 [GSK1581427]	0
CC(C)N1C(=O)Cc2cc(Nc3ncc(C(F)(F)F)c(NCc4cccc(S(C)(=O)=O)c4)n3)ccc21	90.2
NC(=O)c1cc(-c2ccccc2)cc2c(C3CCNCC3)c[nH]c12 [GSK301362]	12
Cc1ccc2c(-c3ccncc3)c(-c3ccc(F)cc3)nn2c1.Cl [GW461484]	0
COc1ccc(C[C@@H](CN)NC(=O)c2cc(Br)c(-c3ccnc4[nH]ccc34)s2)cc1.Cl.Cl [GSK1389063]	0
Cl.Cl.Nc1nc(-c2ccc3c(N)n[nH]c3c2)cc(N2CCCC(NC(=O)c3ccccc3)C2)n1 (stereo not drawn) [GSK2286775]	0
CCN(CC)CCOc1ccc(Nc2ncc3cc(-c4c(Cl)cccc4Cl)c(=O)n(C)c3n2)cc1 [SB-601273]	71
CCN(CC)CCCCNc1ncc2cc(-c3c(Cl)cccc3Cl)c(NC(=O)NC(C)(C)C)nc2n1	40
Cc1ccc(-n2nc(C(C)(C)C)cc2NC(=O)Nc2ccc(OCCN3CCOCC3)c3ccccc23)cc1 [GW839464]	22
C[C@@H]1CCN(C(=O)CC#N)C[C@@H]1N(C)c1ncnc2[nH]ccc12	0
C[C@H]1Oc2cc(cnc2N)-c2c(nn(C)c2C#N)CN(C)C(=O)c2ccc(F)cc21	0
Cc1occc1-c1nc(N)c(OC[C@@H](N)Cc2c[nH]c3ccccc23)cc1-c1cc2c(C)n[nH]c2cn1 [GSK1660450]	0
Cl.Cl.NC[C@H](Cc1ccc(C(F)(F)F)cc1)NC(=O)c1cc(Br)c(-c2ccnc3[nH]ccc23)s1 [GSK1487252]	0

Tested on: MLK3
Conditions: concentration: 1 μM,replicates: in singlicate; n = 1

Compound	%Inh [%]
Cl.Oc1cc(-c2nc(-c3ccccc3)[nH]c2-c2ccncc2)ccc1Cl [SB-386023]	3
Cc1cc(C(=O)Nc2ccc(Oc3ccc4nc(NC(=O)C5CC5)cn4n3)cc2)nn1-c1ccccc1	4
O=C(NCCNc1ccnc(NCc2ccc(F)cc2)n1)c1cc2ccccc2s1 [GSK1379944]	0
C[C@@H](Oc1cc(-c2cnn(C3CCNCC3)c2)cnc1N)c1c(Cl)ccc(F)c1Cl	0
CNC(=O)c1ccccc1Sc1ccc2c(/C=C/c3ccccn3)n[nH]c2c1	1
C=CC(=O)Nc1cc2c(Nc3ccc(F)c(Cl)c3)ncnc2cc1OCCCN1CCOCC1 [GW781483]	3
CC(C)Nc1cc(-c2ccc3c(N)n[nH]c3c2)nc(N)n1 [GSK2221681]	9
Nc1nc(Nc2ccccc2)cc(-c2ccc3c(N)n[nH]c3c2)n1 [GSK2225749]	0
CN(C)CC(O)COc1ccc(Nc2nccc(-c3cnn4nc(N5CCOCC5)ccc34)n2)cc1 (stereo not drawn) [GW767488]	18
Cc1cc2cn[nH]c2cc1-c1cccc2c(N)c(C(N)=O)nnc12	30
O=C(NCCCN1CCOC1=O)c1cnc(NCc2cc(Cl)ccc2Cl)nc1NC1CCCC1	23
CCn1c(-c2nonc2N)nc2c(C#CC(C)(C)O)nc(OCCN)cc21.Cl.Cl [GSK902056]	0
Cc1n[nH]c2ccc(-c3cc(OC[C@@H](N)Cc4ccccc4)cnc3-c3ccoc3)cc12.O=C(O)C(F)(F)F.O=C(O)C(F)(F)F [GSK507358]	0
CN(C)CCOc1ccc(-c2cc(-c3c[nH]nc3-c3ccccn3)ccn2)cc1 [GW835314]	19
Cl.Cl.NC[C@H](CC1CCCCC1)NC(=O)c1cc(Br)c(-c2ccnc3[nH]ccc23)s1 [GSK1581427]	0
CC(C)N1C(=O)Cc2cc(Nc3ncc(C(F)(F)F)c(NCc4cccc(S(C)(=O)=O)c4)n3)ccc21	98.8
NC(=O)c1cc(-c2ccccc2)cc2c(C3CCNCC3)c[nH]c12 [GSK301362]	0
Cc1ccc2c(-c3ccncc3)c(-c3ccc(F)cc3)nn2c1.Cl [GW461484]	0
COc1ccc(C[C@@H](CN)NC(=O)c2cc(Br)c(-c3ccnc4[nH]ccc34)s2)cc1.Cl.Cl [GSK1389063]	0
Cl.Cl.Nc1nc(-c2ccc3c(N)n[nH]c3c2)cc(N2CCCC(NC(=O)c3ccccc3)C2)n1 (stereo not drawn) [GSK2286775]	0
CCN(CC)CCOc1ccc(Nc2ncc3cc(-c4c(Cl)cccc4Cl)c(=O)n(C)c3n2)cc1 [SB-601273]	75
CCN(CC)CCCCNc1ncc2cc(-c3c(Cl)cccc3Cl)c(NC(=O)NC(C)(C)C)nc2n1	4
Cc1ccc(-n2nc(C(C)(C)C)cc2NC(=O)Nc2ccc(OCCN3CCOCC3)c3ccccc23)cc1 [GW839464]	1
C[C@@H]1CCN(C(=O)CC#N)C[C@@H]1N(C)c1ncnc2[nH]ccc12	3
C[C@H]1Oc2cc(cnc2N)-c2c(nn(C)c2C#N)CN(C)C(=O)c2ccc(F)cc21	23
Cc1occc1-c1nc(N)c(OC[C@@H](N)Cc2c[nH]c3ccccc23)cc1-c1cc2c(C)n[nH]c2cn1 [GSK1660450]	22
Cl.Cl.NC[C@H](Cc1ccc(C(F)(F)F)cc1)NC(=O)c1cc(Br)c(-c2ccnc3[nH]ccc23)s1 [GSK1487252]	0
